Bioassay records deposited in PubChem BioAssay by National Center for Advancing Translational Sciences (NCATS).
Sampled rows, rich in hits. Any-hit rate of the full collection: about 15%.
ALOX12 inh: Primary qHTS assay for inhibitors of human arachidonate 12S-lipoxygenase (ALOX12): Round 2; Polyunsaturated fatty acid lipoxygenase ALOX12 (Homo sapiens), P18054; purified 12hLO, xylenol orange hydroperoxide absorbance; Potency, µM (top dose mostly 108 µM), actives largely listed as inhibitors; 580,000 compounds, 1.1% hits; AID 1671190, 2021
Target sequence (P18054 whole entry, looked up): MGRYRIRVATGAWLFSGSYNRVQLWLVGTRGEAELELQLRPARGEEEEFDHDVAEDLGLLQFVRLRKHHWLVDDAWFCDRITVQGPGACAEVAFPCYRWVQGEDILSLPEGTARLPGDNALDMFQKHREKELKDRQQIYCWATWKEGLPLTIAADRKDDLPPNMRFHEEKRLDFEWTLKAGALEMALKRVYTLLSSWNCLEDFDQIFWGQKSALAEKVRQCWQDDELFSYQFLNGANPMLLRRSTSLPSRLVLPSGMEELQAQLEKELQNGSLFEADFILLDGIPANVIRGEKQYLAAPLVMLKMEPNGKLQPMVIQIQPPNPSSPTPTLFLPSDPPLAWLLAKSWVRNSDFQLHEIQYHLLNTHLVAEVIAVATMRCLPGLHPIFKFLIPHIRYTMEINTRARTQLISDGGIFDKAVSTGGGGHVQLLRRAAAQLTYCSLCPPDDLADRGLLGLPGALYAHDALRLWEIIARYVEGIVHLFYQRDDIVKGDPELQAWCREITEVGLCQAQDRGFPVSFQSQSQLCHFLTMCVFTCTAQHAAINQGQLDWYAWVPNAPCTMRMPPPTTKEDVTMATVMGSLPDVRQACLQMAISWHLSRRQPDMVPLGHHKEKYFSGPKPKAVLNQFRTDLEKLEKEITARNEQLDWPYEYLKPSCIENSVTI
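Purified human 12hLO (150 nM final) in 25 mM Hepes, 0.01% Triton X-100, pH 7.0 was preincubated 15 min at room temperature with compound. Then 40 uM arachidonic acid was added, 30 min. Hydroperoxide was read by Fe-XO absorbance ratio 573/405 nm.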
VP16 counter: VP16 counterscreen qHTS for inhibitors of ROR gamma transcriptional activity. Drosophila S2 Gal4-VP16 UAS-luciferase, luminescence, 20 h. Potency, µM (doses to about 53.6 µM), most hits filed as inhibitors. 310,000 compounds, 3.5% hits;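 further: Gal4-VP16 expression switched on by copper sulfate through the metallothionein promoter; nearly all actives have a fitted effect of over 50% in size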
RORgamma inh: qHTS for inhibitors of ROR gamma transcriptional activity; Potency, µM (titrated, usually from 53.6 µM), most hits filed as inhibitors; Drosophila S2 Gal4-RORgamma UAS-luciferase reporter, 20 h; Nuclear receptor ROR-gamma (Mus musculus), P51450; AID 2551, 2010; 310,000 compounds, 5.4% hits; further: nearly all actives have a fitted effect of over 60% in size
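Using a luciferase readout, inhibitors were identified by reduced reporter activity in Drosophila cells coexpressing a copper-inducible Gal4–ROR gamma fusion and UAS-driven Photinus luciferase, incubated 20 hr after 700 uM copper sulfate.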
TDP1 cell noCPT: qHTS for Inhibitors of human tyrosyl-DNA phosphodiesterase 1 (TDP1): qHTS in cells in absence of CPT; DT40 Tdp1-/- hTDP1 cells, no CPT, ATP luminescence, 48 h; Potency, µM (top dose mostly 46.2 µM), usual class: inhibitors; 420,000 compounds, 15% hits; further: nearly all actives have a fitted effect of over 55% in size
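Stably hTDP1-transfected Tdp1-null chicken DT40 cells were treated with library compounds minus camptothecin and grown for at least 48 hr at 37 °C, after which cellular ATP was quantified by luminescence.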
ELG1 repair inh: qHTS screen for small molecules that inhibit ELG1-dependent DNA repair in human embryonic kidney (HEK293T) cells expressing luciferase-tagged ELG1; 330,000 compounds, 2.3% hits; HEK293T ELG1-luciferase reporter, luminescence, 16 h; DNA damage induced by 5-fluorouridine; Potency, µM (series often up to 46.1 µM), most hits filed as inhibitors; AID 504467, 2011; further: nearly all actives have a fitted effect of over 55% in size
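HEK293T cells expressing luciferase-tagged ELG1 (2,000/well) received 5-Fluorouridine plus compound or DMSO for 16 hr at 37 °C. Luciferase was read by ONE-Glo luminescence after 30 min at room temperature.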
TDP1 cell CPT: qHTS for Inhibitors of human tyrosyl-DNA phosphodiesterase 1 (TDP1): qHTS in cells in presence of CPT; chicken DT40 Tdp1-/-;hTDP1 cells + 20 nM CPT, ATP luminescence, 48 h; Potency, µM (highest dose often 46.2 µM), actives largely listed as inhibitors; 420,000 compounds, 12% hits; further: nearly all actives have a fitted effect of over 55% in size
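Cell growth measured by CellTiter-Glo luminescence after a minimum 48 h, 37 C compound exposure with 20 nM CPT in Tdp1-knockout DT40 cells stably expressing hTDP1, seeded 400/well; qHTS titration format.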
Hits are given with their value; n = inactive; u = inconclusive; x = no result shown; [ ] = another dose, or the depositor's remark. The call rests on the fitted dose curve; in most records, active means well fitted curve in the direction sought with a large enough effect; inconclusive means small, poorly fitted or top-dose-only effect, or another doubt; inactive means no such curve, though single readings can be large; an effect the other way counts as inactive or inconclusive.

SMILES	ALOX12 inh	VP16 counter	RORgamma inh	TDP1 cell noCPT	ELG1 repair inh	TDP1 cell CPT
CC(Oc1ccc(Br)cc1)C(=O)Nc1ccc(S(=O)(=O)N(C)C2CCN(C)CC2)cc1 (configuration not stated)	u	x	x	6.5µM	u	12µM
CCN(CC)S(=O)(=O)c1ccc(OC)c(NC(=O)/C=C/c2ccco2)c1	u	n	n	n	23µM	u
CCC(=O)N1CCc2cc(S(=O)(=O)CCC(=O)NCCc3ccccc3)ccc21	n	n	n	n	n	n
N#Cc1ccc(C(=O)N2CC(C(=O)NCCc3ccncc3)C3(CCOCC3)C2)cc1 (configuration not stated)	n	x	x	x	x	x
COc1ccc(-c2cn[nH]c2-c2ccc(OCc3ccccc3)cc2O)cc1	u	u	6.31µM	u	20.6µM	u
COCCNC(=O)CSc1nnc(-c2ccc(C)cc2)c(-c2ccc(C)cc2)n1	n	n[10 µM]	n	u	u	25.9µM
O=C(CCc1ccccc1)NC(=S)Nc1cccc(Br)c1	u	u	11µM	n	n	n
Cc1nocc1C(=O)N1CCCn2ccnc2C1c1cnn(C)c1 (configuration not stated)	n	x	x	x	x	x
O=C1NCCCCCCN(C(=O)Nc2ccccc2F)[C@H]2C[C@H](c3nc(-c4cccnc4)no3)C[C@@H]12	n	x	x	x	x	x
CC1=C[C@@H](CNC(=O)c2cncnc2)[C@H](C(C)C)C[C@H]1Cc1nnc(-c2ccncc2)o1	n	x	x	x	x	x
Cc1nc2cc(C(=O)OCC(=O)NC(C)C(C)C)ccc2n1-c1ccccc1 (configuration not stated)	n	28µM	n	u	u	n
C#CCNC(=O)C[C@@H]1C[C@@]2(C(=O)OC)CCCCC=C2N(Cc2ccc(Cl)cc2Cl)C1=O	n	x	x	18µM	x	u
COC(=O)c1ccccc1S(=O)(=O)N(Cc1ccco1)Cc1cc2cc(OC)ccc2[nH]c1=O	u	n	n	18.4µM	23.1µM	u
COc1ccc(NC(=O)CN2C(=O)C(C)Oc3ccccc32)c(OC)c1 (configuration not stated)	n	n	n	u	n	n
COC(=O)c1cc(=O)n(-c2ccccc2)c(=Nc2ccccc2)s1	n	u	u	23µM	u	u
COc1cccc(C2c3c(oc4ccccc4c3=O)C(=O)N2CCCN2CCOCC2)c1OC (configuration not stated)	n	x	x	n	x	n
CC(=O)c1c(C)nc2ccc(Cl)cc2c1-c1ccccc1	n	x	x	x	x	x
CS(=O)(=O)N(CC(=O)N1CCN(c2ccccc2F)CC1)c1cc(C(F)(F)F)ccc1Cl	x	n	u	16µM	u	u
CC(C)c1csc(CN2CCCC(CNC(=O)c3cccc4ccccc34)C2)n1 (configuration not stated)	n	n	n	u	u	16.4µM
O=C(/C=C/c1ccco1)Nc1cc(Cl)ccc1C(=O)O	u	n	n	u	n	u
COc1ccc(OC)c(S(=O)(=O)Nc2ccc(C(N)=O)cc2)c1	u	n	n	n	n	n
COC1[C@@H](O[C@@H]2O[C@H](C)[C@@H](O[C@H]3C[C@@](C)(O)[C@H](OC(=O)CC(C)C)[C@H](C)O3)[C@H](N(C)C)[C@H]2O)[C@@H](CC=O)C[C@@H](C)[C@@H](O)/C=C/C=C/C[C@@H](C)OC(=O)C[C@H]1OC(C)=O (some centres not stated)	n	x	x	u	x	u
CN1CCc2nc(SCC(=O)Nc3ccc(Cl)cc3)c(C#N)cc2C1	5.6µM	x	x	u	x	u
OCCOCCn1c(C2CCCN2c2nc(-c3ccc(F)cc3)cs2)nc2cc(C(F)(F)F)ccc21 (configuration not stated)	n	x	x	u	x	16µM
Cc1noc(C)c1Cc1ccc(C(=O)N2CC(N(Cc3cccnc3)CC(C)C)C2)o1	n	x	x	x	x	x
SMILES	ALOX12 inh	VP16 counter	RORgamma inh	TDP1 cell noCPT	ELG1 repair inh	TDP1 cell CPT
CCN(CC)Cc1c(C=O)sc2c1CCCC2	n	x	x	x	x	x
Cc1ccc(S(=O)(=O)N(C)c2ccc(OCC(=O)Nc3cccc(-n4cnnn4)c3C)cc2)cc1	n	n	n	u	23µM	u
Cc1cc(C)nc(N2CCC(C(=O)NCc3ccccc3)CC2)n1	n	n	n	n	n	n
CC(c1nc2ccccc2[nH]1)n1c(-c2ccncc2)nc2ccccc21 (configuration not stated)	n	x	x	n	x	n
CSc1ccc(/C=C(/NC(=O)c2ccc(C)cc2)C(=O)Nc2cccc(C)c2)cc1	n	n	n[10 µM]	7.3µM	n	7.3µM
CCc1ccc(CNC(=O)c2cnc(N3CCCCC3)c3ccccc23)cc1	n	x	x	26µM	x	23µM
COc1ccc(S(=O)(=O)N2CCCC(C(=O)NCCC3=CCCCC3)C2)cc1 (configuration not stated)	n	n	n	u	n	n
O=C(COc1cccc2c1CCNC2=O)Nc1ccc(Cl)cc1	n	x	x	u	u	18µM
COc1ccccc1OC1(C(=O)O)CCN(Cc2ccccc2F)CC1	n	x	x	x	x	x
COc1ccc(CN2C(=O)COC[C@H]2C(=O)NCc2ccc(Cl)cc2)cc1OC	n	x	x	x	x	x
O=C(NCc1ccccc1)C(c1ccc(C(F)(F)F)cc1)n1c(=O)c(-c2cc3ccccc3[nH]2)nc2ccccc21 (configuration not stated)	u	x	x	15µM	x	u
O=C1C(Cl)=C(NCCN2CCOCC2)C(=O)c2ccccc21	u	u	u	16µM	u	u
Cc1ccc(N(C(=O)c2snc(C(N)=O)c2N)C(C(=O)NC2CCCC2)c2ccc(C)o2)cc1 (configuration not stated)	u	n	n	u	u	u
CCOC(=O)c1cnn(-c2cccc(Cl)c2)c1N	n	n	u	n	u	n
Cc1ccccc1CNC(=O)c1ccc2c(c1)N(Cc1ccccc1)CCS2	n	x	x	21µM	x	u
O=C(NCCc1ccccc1)Nc1c(NC2CCCC2)c2ccccc2oc1=O	n	x	x	x	x	x
Cc1ccc(C)c(CN2C(=O)c3ccccc3S(=O)(=O)c3ccc(C(=O)NCCC4=CCCCC4)cc32)c1	n	x	x	u	x	u
COc1ccc(C(=O)N2CCOC3(CCN([S+](C)(=O)[O-])CC3)C2)cc1	n[6.33 µM]	x	x	x	x	x
COCCc1noc(CC2CCOC3(CCN(C(=O)CCC4CCCC4)CC3)C2)n1 (configuration not stated)	n	x	x	x	x	x
